This note sets out measurements from PubChem BioAssay (NCI).

Experiment in all cases: NCI-60 one-dose screen, 48 h (100 = growth as untreated, 0 = no growth, -100 = all killed)
What all share (details): 10 µM unless noted

Assay [1] relates to HCT-15 colon.
In assay [2] the test system is HT29 colon.
In assay [3] the test system is SNB-75 CNS.
In assay [4] the test system is SNB-19 CNS.
Assay [5] deals with U251 CNS.
In assay [6] the test system is PC-3 prostate.
The test system of assay [7] is SK-MEL-28 melanoma.
Assay [8] deals with SK-MEL-5 melanoma.
The test system of assay [9] is UACC-62 melanoma.
Assay [10] relates to LOX IMVI melanoma.

Molecules are shown by their SMILES. Compounds without any hit were thinned out: in the full panel of roughly 83,000, 20% have a hit.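 Values shown are percent growth following 48 h exposure of cells in 96-well plates to a single concentration of compound; below 10 was considered active.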 Unmarked numbers belong to inactive results. Active and inactive are the calls of the source.

`O=C1c2c(c3c4cc(Br)ccc4[nH]c3c3ccc4ccccc4c23)C(=O)N1CCN1CCNCC1`: the growth in assay [1] was -87.3% (active); in assay [2], 8.96% (active); in [3], 85%; in assay [4], 77.3%; in assay [5], -47.3% (active); in [6], 67.2%. Also, in [7], the growth was 95.9%.
As to `C#C[C@]1(O)CC[C@H]2[C@@H]3CC=C4c5sc(C6CCOCC6)nc5CC[C@]4(C)[C@H]3CC[C@@]21C`, the growth was 36.1% in [1]; 44.2% in [2]; 78.9% in [3]; 57.6% in [5]; 63.2% in [6]; 85.2% in assay [8]. Besides, the growth in assay [9] was 64.7%; in assay [10] it was 65.8%; in [7] it was 56.5%.
Consider `COc1ccc(-c2oc3cc(O)cc(O)c3c(=O)c2OC)cc1O`, for which the growth in assay [1] was 33.2%; in assay [2] it was 57%; in assay [3], -24.3% (active); in assay [4], 28.2%; in [5] it was 15.6%; in assay [6] it was 24.1%. Further, the growth in assay [10] is 36.8%.
Regarding `CCN(CC)Cc1c(-c2cccc(OC(F)(F)F)c2)[nH]c2ccc(N3CCCC3)cc2c1=O`, the growth in assay [1] was 90.1%; in assay [2] it was 104%; in assay [3], 88.1%; in assay [5], 99.6%; in [6], 90.5%; in [8], 98.3%. Further, the growth was 82.7% in assay [9], 90.9% in assay [10] and 92.2% in assay [7].
On to `CCOc1c(C#N)c(Nc2ccc(S(N)(=O)=O)cc2)c(C#N)c2nnc(C)n12`, for which the growth in assay [1] is 105%; in assay [2] it was 107%; in assay [3] it was 91%; in [5], 108%; in [6], 85.4%; in assay [8] it was 97.8%. Also, the growth was 91.8% in [9], 95.6% in assay [10] and 110% in assay [7].
Take `CC1OC(O[C@@H]2[C@H](O)C(CO)OC(O[C@H]3COC(O[C@H]4CC[C@]5(C)[C@H]6CC[C@]78OC[C@@]9(CCC(C)(C)C[C@H]97)[C@H](O)C[C@@]8(C)[C@]6(C)CC[C@H]5C4(C)C)[C@@H](OC4OC(CO)[C@@H](O)[C@@H](O)[C@@H]4O)[C@@H]3O)[C@H]2OC2OC[C@@H](O)[C@@H](O)[C@@H]2O)[C@@H](O)[C@@H](O)[C@H]1O` (some centres not stated): the growth in assay [1] is -52.8% (active); in assay [2] it was -79% (active); in [3], -87.1% (active); in assay [4] it was -69.2% (active); in assay [5], -86.8% (active); in assay [6] it was -85.4% (active). In addition, the growth in [10] is -82.7% (active).
In the case of `CC(=O)c1sc(Nc2cccc(Nc3nc(C)c(C)s3)c2)nc1C`, the growth was 44.9% in assay [1]; 70% in assay [2]; 62.9% in assay [3]; 65.7% in assay [5]; 51.3% in assay [6]; 55.8% in [8]. In addition, the growth in [9] was 48.8%; in assay [10], 48.1%; in assay [7], 71.5%.
On to `Cc1ccc(NC(=O)c2ccc(CN3CCN(C)CC3)c(C(F)(F)F)c2)cc1Oc1ccc(-c2[nH]nc3ncnc(N)c23)cc1`, for which the growth in assay [1] was 28.8%; in [2] it was -8.89% (active); in assay [3], 93.3%; in assay [5], -27.7% (active); in [6], 78.7%; in assay [8], 73%. For the same compound, the growth in assay [9] is 82.6%; in assay [10], -85.3% (active).
As for `CNC(=O)c1cc(Oc2ccc3nc(NC(=O)c4ccc(CN5CCCN(C)CC5)c(C(F)(F)F)c4)sc3c2)ccn1`, the growth was -21.4% (active) in assay [1]; -75.5% (active) in assay [2]; 47.5% in assay [3]; 1.82% (active) in assay [5]; 22.2% in [6]; -59.9% (active) in assay [8]. The growth is -7.16% (active) in assay [9], -81.9% (active) in assay [10] and -74% (active) in assay [7].
For the compound `C=C1C(=O)O[C@@H]2C[C@@H](C)[C@H](OC)CC(=O)[C@](C)(OC(C)=O)C[C@H](OC(=O)/C(C)=C\C)[C@@H]12`, the growth in assay [1] is 58.9%; in assay [2], 59.5%; in assay [3], 78.7%; in assay [4] it was 99.1%; in assay [5], 91.5%; in assay [6], 83.6%. Also, in assay [10], the growth was 84.4%.
Take `O=S(=O)(NC1CC2CCC1C2)c1ccc2c(c1)C(=NO)c1cc(S(=O)(=O)NC3CC4CCC3C4)ccc1-2` (configuration not stated): the growth in assay [1] was 31.2%; in assay [2] it was 22.3%; in assay [3] it was 37.2%; in assay [4] it was 63.3%; in [5], -64.2% (active); in [6] it was 59.2%. In addition, the growth in assay [9] is 71%; in [10] it was -90.5% (active); in [7], 92.3%.
Regarding `CC1=CC(=O)CC(C)(C)[C@@]1(O)/C=C/C(C)=C\C(=O)O`, the growth in [1] was -23.1% (active); in assay [2], -36.9% (active); in assay [3], -41.2% (active); in assay [5], -18.5% (active); in [6], -7.5% (active); in assay [8], -83% (active). Moreover, the growth in assay [9] was -56.9% (active); in assay [10], -75.8% (active); in assay [7], -34.6% (active).
In the case of `CCOC(=O)c1nn(-c2ccc(C)cc2)c(=O)c2c(N)c(C#N)c(-c3ccc(OC)cc3)cc12`, the growth was 99.2% in assay [1]; 99.4% in assay [2]; 67.3% in [3]; 103% in [5]; 94.8% in assay [6]; 99.9% in assay [8]. Moreover, the growth in assay [9] was 94.9%; in assay [10], 95.5%; in [7], 100%.
With `COc1ccc(-c2cc(-c3cccc4ccccc34)n3c(n2)nc2ccccc23)cc1OC`, the growth in assay [1] is 27.4%; in [2] it was 21.5%; in [3] it was 40.7%; in assay [5], 20.4%; in assay [6] it was 30.8%; in assay [8] it was 17.9%. The growth was 20% in assay [9], 30.9% in assay [10] and 51.5% in assay [7].
